Records with an inconclusive call do not appear. Active and inactive are the calls of the source. Calls follow the shape of the dose curve; as a rule, active = well fitted inhibition curve with a large enough effect; inconclusive = small, poorly fitted or top-dose-only effect; inactive = flat fitted curve, though single readings scatter.
Assay: High Content Assay for Compounds that inhibit the Assembly of the Perinucleolar Compartment: PC3M Cytotoxicity
Conditions: PC3M cells, ATPLite luminescence viability, 24 h; series mostly up to 46.1 µM
Excerpt: High Content Assay for Compounds that inhibit the Assembly of the Perinucleolar Compartment
NIH Chemical Genomics Center [NCGC]
NIH Molecular Libraries Probe Centers Network [MLPCN]
Assay Submitter (PI): Sui Huang, Northwestern University, Feinberg School of Medicine, Cell and Molecular Biology, Chicago, Illinois.
The perinucleolar compartment (PNC) is a non-membrane-bound nuclear subdomain that is associated with but structurally distinct from the nucleolus. The PNC is a heritable trait, in which the number of PNCs per cell in daughter cells often mimics that of their mother cells. The PNC is heterogeneous in shape, is stable through interphase, disassembles during mitosis, and reassembles in early G1. The PNC is concentrated with newly synthesized RNA polymerase III (pol III) RNAs (MRP RNA, RNAse P H1 RNA, hY RNAs[hY1, 2, 5], Alu RNA, and SRP [7SL] RNA) and RNA binding proteins (nucleolin, PTB, CUG-BP, KSRP, Raver1, Raver2, and Rod).
Extensive in vitro studies have shown that the PNC is unique to tumor cells and preferentially forms in tumor cells derived from solid tissues. Examination of cancer cell lines from various origins and malignant capacities has shown that PNC prevalence correlates with the malignancy of tumors and has the potential to be developed as a pan-cancer prognostic marker.
Although the PNC is associated with a DNA locus and a handful of components have been identified, much remains to be investigated regarding the structure and function of the PNC and its mechanistic link to cancer. We have previously shown that PNC prevalence reduction is a valid strategy to identify compounds that can be used to study the structure and function of the PNC. It is necessary, however, to create a screening platform that is able to test a large number of compounds in an automated fashion. Here we report the development and robustness of an automated whole-cell phenotypic image-based screening assay that is capable of identifying such compounds.
We conducted a followup assay to measure the effect of the lead candidates on cell health by measuring ATP levels (ATPLite). The highly metastatic PC3M-GFP reporter cell line was used in this study.
1. Cells at a density of 75-90% confluency in T175 flasks were harvested using 7 ml TrypLE Express cell dissociation reagent. After dissociation (5 minutes room temperature incubation) 10 ml of complete media was added to the TrypLE/cell suspension. The liquid was transferred to a 50 ml Conical tube and cells were pelleted at 1000 RPM for 5 min. Supernatant was removed and cells were resuspended to a final density of 150-200 cells/ul in complete media.
2. Cells were plated in 5 ul volume (2000 cells/well) into 1536 well White solid bottom plates and allowed to recover and adhere at 37 C in a humidified 5% CO2 incubator for 4 hours.
3. After 4 hour incubation, compound libraries (23 nl of 12.5 uM in columns 5-48) were transferred to the plates in duplicate using a 1536 well pintool. Camptothecin positive control (59 uM final) was added to column 2 and 1:3 dilutions of camptothecin was added to column 3. DMSO negative controls were present in columns 1 and 4.
4. After a 24 hour incubation in the 37 C incubator, all wells were treated with 3 ul of ATPLite reagent using a multidrop combi dispenser (ThermoFisher). Bubbles that formed during dispensing were removed by spinning the plates for 1 minutre at 1500 RPM on a table top centrifuge.
5. Luminescencent signal was detected on a Viewlux CCD based imager (PerkinElmer) with a clear filter and a 30 second integration time.
The PC3M cell line stably expressing the PTB-GFP was provided by Sui Huang of Northwestern University. The media and cell culture reagents were purchased from Invitrogen (Carlsbad, CA), ATPLite came from PerkinElmer.

Row | Compound | Potency
1 | COC(=O)c1ccc(CSc2ccccc2C)o1 | inactive
2 | CCN=c1scc(-c2ccccc2)n1/N=C/c1ccccn1 | 10 µM (active)
3 | O=C(N/N=C/c1c(O)ccc2ccccc12)c1cccc(C(F)(F)F)c1 | 8.91 µM (active)
4 | Cc1ccc(-n2cc(-c3ccccc3)c3c(NN4CCOCC4)ncnc32)cc1 | inactive
5 | CC12CCC(C(=O)NC(c3ccccc3)c3ccccc3)(OC1=O)C2(C)C (configuration not stated) | inactive
6 | Cc1c(C#N)c(N)nc2c3c(sc12)NC(=O)CC3c1ccc(F)cc1 (configuration not stated) | inactive
7 | COc1cccc(CNc2cccc3cccnc23)c1O | inactive
8 | O=C(Nc1ccc(NC(=O)C2CC2)cn1)c1ccccc1Cl | 28.2 µM (active)
9 | CC(=O)N(C)C1=C(N2CCOCC2)C(=O)c2ccccc2C1=O | 15.8 µM (active)
10 | O=S(=O)(Nc1cc(Sc2cccc3cccnc23)c(O)c2ccccc12)c1ccc(F)cc1 | 15.8 µM (active)
11 | O=c1[nH]cnc2c1C(c1ccccc1[N+](=O)[O-])c1c(nc[nH]c1=O)O2 | inactive
12 | Cc1cc[n+](C2=C([O-])c3ccccc3C(=O)/C2=N\S(=O)(=O)c2cccs2)cc1C | 25.1 µM (active)
13 | C=CCNC(=S)N/N=C(\C)c1ccccn1 | 6.31 µM (active)
14 | C/C(N)=C(/C#N)C(=O)COC(=O)c1cc(C)n(-c2ccc(F)cc2)c1C | 12.6 µM (active)
15 | Cc1ccc(NC(=S)NCCc2ccc(S(N)(=O)=O)cc2)cc1C | inactive
16 | C=CCN=c1scc(-c2ccccc2)n1/N=C/c1ccccn1 | 14.1 µM (active)
17 | COc1ccccc1NC1=C(N2CCCCC2)C(=O)c2ccccc2C1=O | 7.94 µM (active)
18 | Nc1cccc(-c2nc3ccc(N)cc3s2)c1 | 25.1 µM (active)
19 | CCc1ccc(S(=O)(=O)/N=C2/C=C(Sc3ncn[nH]3)C(=O)c3ccccc32)cc1 | 35.5 µM (active)
20 | Cc1cccc(NC2=C/C(=N/S(=O)(=O)c3cccs3)c3ccccc3C2=O)c1 | 15.8 µM (active)
21 | N=c1c2c(-c3ccccc3)c(-c3ccccc3)n(Cc3ccccc3)c2ncn1CCCO | inactive
22 | COc1cc(C(=O)Oc2ccccc2/C=N/NC(=O)c2ccc(Cl)cc2)cc(OC)c1OC | 11.2 µM (active)

From PubChem BioAssay AID2733 (National Center for Advancing Translational Sciences (NCATS), 2010)
